Assay results as given in PubChem BioAssay (NCATS).
Results filed as inconclusive are left out. Activity calls are given as the source filed them. Unless noted, calls follow the shape of the dose curve; as a rule, active = well fitted curve in the direction sought with a large enough effect; inconclusive = small, poorly fitted or top-dose-only effect, or another doubt; inactive = no such curve, though single readings can be large; an effect the other way counts as inactive or inconclusive.

What was measured:
[1] = target: Muscarinic acetylcholine receptor M1 (Rattus norvegicus) (UniProt P08482); assay: qHTS Assay for Antagonists of Acetylcholine Muscarinic M1 Receptor: Kinetic Measurement of Intracellular Calcium Response (AID 943); also: nearly all actives have a fitted effect of over 75% in size; also: potency is read from the fitted curve at half-maximal effect
In short: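 CHO cells expressing rat M1 receptor, Fluo-4 loaded, preincubated 10 min with compound, then stimulated with EC80 carbachol (100 nM final). Kinetic calcium fluorescence over 4 min; response taken as peak over basal signal.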

[2] = target: ATP-dependent 6-phosphofructokinase (Trypanosoma brucei brucei) (UniProt O15648); assay: qHTS Assay to Find Inhibitors of T. brucei phosphofructokinase: hit validation (AID 492961);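 also: luminescence reports ADP formed as PFK phosphorylates fructose-6-phosphate with ATP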
In short: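 ADP-Glo luminescence read-out of ADP formed by 1.25 nM PFK from 0.1 mM ATP and 0.5 mM F6P (TEA pH 8.0, 45 min, RT). Compounds titrated; activity normalized to no-enzyme and full-enzyme controls.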

[3] = tested on: 3D7; assay: qHTS profiling for inhibitors of Plasmodium falciparum proliferation (AID 504749); also: nearly all actives have a fitted effect of over 60% in size; also: potency is read from the fitted curve at half-maximal effect; conditions: P. falciparum in erythrocytes, SYBR Green DNA, 72 h; series mostly up to 28.7 µM
In short: (§1)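 Infected RBCs, 0.3% parasitemia/2.5% Hct final; cpd 72 h, 37 C, 5% CO2; lysis buffer with saponin/triton/SYBR Green I, o/n RT dark; FI 485/535; norm. to artemisinin (0.29 uM) and DMSO.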

[4] = tested on: 7G8; assay: as above; conditions: P. falciparum in erythrocytes, SYBR Green DNA, 72 h; series mostly up to 28.7 µM
In short: as §1

[5] = tested on: AA1029; assay: as above; conditions: P. falciparum in erythrocytes, SYBR Green DNA, 72 h; series mostly up to 28.7 µM
In short: as §1

[6] = tested on: CP238; assay: as above; conditions: P. falciparum in erythrocytes, SYBR Green DNA, 72 h; series mostly up to 28.7 µM
In short: as §1

[7] = tested on: CP247; assay: as above; conditions: P. falciparum in erythrocytes, SYBR Green DNA, 72 h; series mostly up to 28.7 µM
In short: as §1

[8] = tested on: CP260; assay: as above; conditions: P. falciparum in erythrocytes, SYBR Green DNA, 72 h; series mostly up to 28.7 µM
In short: as §1

[9] = tested on: CP305; assay: as above; conditions: P. falciparum in erythrocytes, SYBR Green DNA, 72 h; series mostly up to 28.7 µM
In short: as §1

[10] = tested on: FAB9; assay: as above; conditions: P. falciparum in erythrocytes, SYBR Green DNA, 72 h; series mostly up to 28.7 µM
In short: as §1

[11] = tested on: HB3; assay: as above; conditions: P. falciparum in erythrocytes, SYBR Green DNA, 72 h; series mostly up to 28.7 µM
In short: as §1

[12] = tested on: ICS; assay: as above; conditions: P. falciparum in erythrocytes, SYBR Green DNA, 72 h; series mostly up to 28.7 µM
In short: as §1

[13] = tested on: JCK; assay: as above; conditions: P. falciparum in erythrocytes, SYBR Green DNA, 72 h; series mostly up to 28.7 µM
In short: as §1

[14] = tested on: N140; assay: as above; conditions: P. falciparum in erythrocytes, SYBR Green DNA, 72 h; series mostly up to 28.7 µM
In short: as §1

[15] = tested on: P93_24; assay: as above; conditions: P. falciparum in erythrocytes, SYBR Green DNA, 72 h; series mostly up to 28.7 µM
In short: as §1

[16] = tested on: P94_40; assay: as above; conditions: P. falciparum in erythrocytes, SYBR Green DNA, 72 h; series mostly up to 28.7 µM
In short: as §1

[17] = tested on: PAD; assay: as above; conditions: P. falciparum in erythrocytes, SYBR Green DNA, 72 h; series mostly up to 28.7 µM
In short: as §1

[18] = tested on: TAB109; assay: as above; conditions: P. falciparum in erythrocytes, SYBR Green DNA, 72 h; series mostly up to 28.7 µM
In short: as §1

[19] = target: Mitogen-activated protein kinase 10 (Mus musculus) (UniProt Q61831); assay: JNK3 AlphaScreen Assay (AID 530; active = well fitted curve in either direction with a large enough effect, not every such curve was filed as active;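 also: kinase came from lysate of stimulated human HepG2 cells; signal reports phosphorylation of biotinylated GST-cJun 1-79 at Ser73 with 10 µM ATP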)
In short: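 Compound titrations were preincubated 15 minutes at room temperature with substrate, antibody and pre-activated JNK3-containing HepG2 lysate. Reactions were started with 10 uM ATP and stopped with EDTA-containing bead buffer for AlphaScreen detection.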

[20] = qHTS for Inhibitors of Ubiquitin-specific Protease USP2a Using CHOP2 as the Reporter: K633 Counterscreen (AID 652168)
In short: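 Cell-free interference counterscreen without USP2a: compounds pinned into enzyme-free buffer (20 mM Tris pH 8, 2 mM beta-mercaptoethanol, 0.05% Chaps), then DiUb K48-4IQF substrate added (100 nM stock); fluorescence read kinetically, Ex 525/Em 598.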

Measured: Potency

Chain of ATP-dependent 6-phosphofructokinase (Trypanosoma brucei brucei) (O15648 whole entry, looked up): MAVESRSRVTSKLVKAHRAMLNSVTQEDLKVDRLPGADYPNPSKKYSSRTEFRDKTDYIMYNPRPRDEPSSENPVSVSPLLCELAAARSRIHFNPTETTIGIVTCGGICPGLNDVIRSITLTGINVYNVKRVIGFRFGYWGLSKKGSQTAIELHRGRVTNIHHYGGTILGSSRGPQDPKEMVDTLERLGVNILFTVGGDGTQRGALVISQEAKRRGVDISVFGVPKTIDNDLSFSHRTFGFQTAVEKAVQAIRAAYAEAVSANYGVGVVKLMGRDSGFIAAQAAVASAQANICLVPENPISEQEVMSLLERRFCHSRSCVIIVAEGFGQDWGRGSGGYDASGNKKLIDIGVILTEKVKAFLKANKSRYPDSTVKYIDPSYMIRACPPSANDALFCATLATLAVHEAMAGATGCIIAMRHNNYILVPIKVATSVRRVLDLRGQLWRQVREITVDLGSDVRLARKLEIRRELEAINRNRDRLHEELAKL
Chain of Muscarinic acetylcholine receptor M1 (Rattus norvegicus) (P08482 whole entry, looked up): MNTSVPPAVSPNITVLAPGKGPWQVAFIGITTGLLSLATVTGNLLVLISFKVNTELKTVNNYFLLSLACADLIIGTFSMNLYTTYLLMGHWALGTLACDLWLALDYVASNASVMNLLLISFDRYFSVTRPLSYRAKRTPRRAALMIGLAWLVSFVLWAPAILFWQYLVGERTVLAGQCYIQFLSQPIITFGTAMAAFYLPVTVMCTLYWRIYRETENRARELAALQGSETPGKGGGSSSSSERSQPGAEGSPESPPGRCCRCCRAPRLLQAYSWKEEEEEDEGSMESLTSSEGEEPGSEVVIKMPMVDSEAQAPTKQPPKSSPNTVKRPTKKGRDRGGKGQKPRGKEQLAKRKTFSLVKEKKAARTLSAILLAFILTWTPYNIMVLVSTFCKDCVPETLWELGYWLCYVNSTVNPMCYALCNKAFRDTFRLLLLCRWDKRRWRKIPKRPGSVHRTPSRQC

CC(=O)NCCc1ccc(O)c(O)c1
inactive: [1]

CC(C)C[C@H]1C(=O)N2CCCC2[C@]2(O)O[C@](NC(=O)[C@@H]3C=C4c5cccc6[nH]c(Br)c(c56)C[C@H]4N(C)C3)(C(C)C)C(=O)N12 (stereo partly drawn)
inactive: [2]
active: [3] 3.98 µM | [4] 0.708 µM | [5] 3.55 µM | [6] 10 µM | [7] 8.91 µM | [8] 1.58 µM | [9] 10.7 µM | [10] 8.91 µM | [11] 2.82 µM | [12] 0.708 µM | [13] 10 µM | [14] 3.16 µM | [15] 2.82 µM | [16] 2.82 µM | [17] 3.98 µM | [18] 5.62 µM

NCCCCNS(=O)(=O)c1cccc2c(Cl)cccc12
active: [1] 14.1 µM

CCSC(N)=Nc1ccc(C(F)(F)F)cc1
inactive: [19]

COc1ccc(CCNC[C@@H](O)c2ccc(O)cc2)cc1OC
not listed: [1] | [19] | [20]
inactive: all other assays above

NC(=NCCC[C@H](N)C(=O)O)NO
inactive: [19]

N[C@H](Cc1ccc(O)c(O)c1)C(=O)O
not listed: [1] | [2] | [4] | [9] | [13] | [19] | [20]
inactive: all other assays above

CC(C)CN(C)c1nc(N)c(C(=O)N=C(N)N)nc1Cl
inactive: [19]

COC(=O)c1c(-c2cc(OC)c(OC)c(OC)c2)c2ccc(OCc3ccccn3)cc2c(=O)n1-c1ccc(N)cc1
inactive: [19] | [1]

COc1cc2c(cc1OC)C(c1ccccc1)CN(C)CC2 (stereo not drawn)
inactive: [2] | [3] | [6] | [8] | [9] | [10] | [11] | [13] | [14] | [17]

CC(C)(C)[C@]1(O)CCN2CC3c4ccccc4CCc4cccc(c43)[C@@H]2C1 (stereo partly drawn)
inactive: [2] | [9] | [13]
active: [4] 11.2 µM | [5] 7.94 µM | [12] 10 µM | [15] 11.2 µM

CN1C[C@H](C(=O)N[C@]2(C)O[C@@]3(O)C4CCCN4C(=O)[C@H](Cc4ccccc4)N3C2=O)C[C@@H]2c3cccc4[nH]cc(c34)C[C@H]21 (stereo partly drawn)
active: [3] 8.91 µM | [4] 0.158 µM | [5] 3.55 µM | [6] 5.62 µM | [7] 7.08 µM | [8] 2 µM | [10] 10 µM | [11] 2.24 µM | [12] 0.1 µM | [13] 10 µM | [14] 0.891 µM | [15] 1.41 µM | [16] 3.16 µM | [17] 0.355 µM | [18] 7.08 µM

CCCC(=O)NCCc1c2n(c3ccc(OC)cc13)Cc1ccccc1-2
inactive: [19] | [1]

O=S(=O)(Nc1nccs1)c1ccc(Nc2nc(-c3ccccc3)cs2)cc1
inactive: [20]

O=[S+]([O-])(NCc1nccs1)c1ccc(Nc2nc(-c3ccccc3)cs2)cc1
inactive: [20]

Cc1ccc(S(=O)(=O)Nc2ccc(Br)cc2C(=O)Nc2nc(-c3ccccc3)cs2)cc1
inactive: [20]

O=C(Nc1nc(-c2ccccc2)cs1)c1ccncc1NS(=O)(=O)c1cccc2cccnc12
inactive: [20]

N#Cc1ccc(N[S+](=O)([O-])c2ccc(Nc3nc(-c4ccccc4)cs3)cc2)cc1
inactive: [20]
